Source: PubChem BioAssay
HIF act: HIF pathway transcriptional activation; U2OS HRE-luciferase reporter, luminescence; normalized: DMSO 0%, desferrioxamine 100%; activation, % at 7.5 µM (by protocol); 300,000 tested, 0.32% active; AID 1910;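 active = mean activation of at least 10% of the iron chelator positive control signal, with at least half of replicates also reaching 10%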
697 NFkB inh: inhibitors of the PMA/ionomycin-induced NF-kB reporter in 697 B cells; 697 B-cell NF-kB luciferase reporter, 16 h; inhibition, % at 4 µM; 330,000 tested, 0.33% active; in the data active = inhibition above about 35%
CFTR F508del cor: correctors of CFTR F508del function in bronchial epithelial cells; CFBE cells, YFP halide quenching; stimulated with forskolin plus potentiator P3; % fluorescence drop versus neutral controls; activity (quench increase), % at 7.58 µM; 350,000 tested, 0.36% active; AID 720511;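 active = mean added fluorescence quench of at least 8% versus neutral control, with both replicates also reaching 8%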;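 note: cells transiently co-express mutant CFTR-F508del with the halide-sensitive YFP; corrector assay measuring rescue of mutant channel to the surface after 24 h compound exposure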
Jurkat NFkB inh: inhibitors of the PMA/ionomycin-induced NF-kB reporter in Jurkat cells; PMA/ionomycin-induced NF-kB luciferase reporter, luminescence; 330,000 tested, 0.53% active; inhibition, % at 4 µM; AID 435003; in the data active = inhibition above about 50%
Active calls of the source: *. A selection: hits, their analogues and other compounds. The true share with any hit is near 0.93%.

What do the screens show for `Clc1c(CSc2nc3ccccc3o2)nc2sccn12`?
HIF act: 10.0*; 697 NFkB inh: -164.0; Jurkat NFkB inh: -110.7

How did C[C@@H]1CN([C@@H](C)CO)S(=O)(=O)c2ccc(-c3ccncc3)cc2O[C@H]1CN(C)C(=O)CN(C)C do in these assays?
CFTR F508del cor: -0.4

How did O=C(CN1CCN(Cc2ccccc2)CC1)Nc1ccc([N+](=O)[O-])cc1C(=O)Nc1ccccc1F do in these assays?
HIF act: -0.4; 697 NFkB inh: 11.0; Jurkat NFkB inh: 7.0

What do the screens show for `C[C@@H]1CCCCO[C@@H](CN(C)C(=O)NC2CCCCC2)[C@H](C)CN([C@H](C)CO)C(=O)c2cc(NC(=O)NC3CCCCC3)ccc2O1`?
CFTR F508del cor: 0.0

What do the screens show for `Cc1ccc(S(=O)(=O)Nc2cccc3c2O[C@@H](CN(C)C(=O)Nc2ccc(F)cc2)[C@H](C)CN([C@H](C)CO)C3=O)cc1`?
CFTR F508del cor: 0.2

Results for CCC(=O)NC(c1ccc(OC)cc1)c1cc(Cl)c2cccnc2c1O (stereo not drawn) ?
HIF act: 22.8*; 697 NFkB inh: -23.5; CFTR F508del cor: -4.2; Jurkat NFkB inh: 14.5

How did O=[N+]([O-])c1cccc(/C=C/c2ccc3cccc(O)c3n2)c1 do in these assays?
HIF act: 13.3*; 697 NFkB inh: -129.7; CFTR F508del cor: 4.7; Jurkat NFkB inh: -39.8

What do the screens show for `CCC(=O)Nc1nc(-c2ccc3c(c2)OCCO3)cs1`?
HIF act: 3.0; 697 NFkB inh: -172.6; CFTR F508del cor: 1.0; Jurkat NFkB inh: -116.6

What do the screens show for `COc1ccc(NC(=O)CCS(=O)(=O)c2ccc3c(c2)CCN3C(C)=O)cc1`?
HIF act: 10.4*; 697 NFkB inh: -0.5; CFTR F508del cor: 1.9; Jurkat NFkB inh: -8.9

Results for O=C(C1=C[C@H](c2ccccc2)C[C@H](OCc2ccc(CO)cc2)O1)N1CCCC1 ?
CFTR F508del cor: -0.4

What do the screens show for `COc1cc(OC)cc(-c2cc3ccc(OC)cc3cn2)c1`?
697 NFkB inh: -227.6; CFTR F508del cor: 10.2*; Jurkat NFkB inh: -56.3

How did CCOc1cc(-c2nc3ccccn3c2NCC2CCCO2)ccc1O (stereo not drawn) do in these assays?
HIF act: 0.1; 697 NFkB inh: -2.9; Jurkat NFkB inh: 4.3

Results for COc1cc(OC)cc(C(=O)c2c(C)c(C#N)c3ccccn23)c1 ?
HIF act: 1.3; 697 NFkB inh: -36.5; CFTR F508del cor: 16.9*; Jurkat NFkB inh: 33.9

Results for O=[N+]([O-])c1ccc(N=Nc2c(Cl)cc(O)cc2Cl)cc1 ?
HIF act: -0.1; CFTR F508del cor: 10.1*

How did CCOc1ccc2c(C)c(Cl)c(=O)oc2c1 do in these assays?
HIF act: 95.7*; 697 NFkB inh: -4.1; Jurkat NFkB inh: 0.7

What do the screens show for `C[C@H]1CN([C@@H](C)CO)S(=O)(=O)c2ccc(-c3cccc(C#N)c3)cc2O[C@@H]1CN(C)C(=O)c1ccc(F)cc1`?
CFTR F508del cor: -0.2

How did COc1ccc(C(=O)CC(C#N)c2ccc3c(c2)OCO3)cc1OC (stereo not drawn) do in these assays?
CFTR F508del cor: -0.2

Results for Cc1noc(C)c1NC(=O)N(C)C[C@H]1Oc2ccc(NC(=O)Cc3cn(C)c4ccccc34)cc2C(=O)N([C@H](C)CO)C[C@@H]1C ?
CFTR F508del cor: -0.5

What do the screens show for `COc1ccc2c3c([nH]c2c1)[C@H](CO)N(C)CC31CCN(C(=O)c2cccnc2)CC1`?
CFTR F508del cor: 1.4

How did COc1ccccc1CNC(=O)Nc1nc(C(N)Cc2ccc(Cl)cc2)cs1 (stereo not drawn) do in these assays?
CFTR F508del cor: 8.3*

What do the screens show for `CC(C(=O)O)N(C(=O)c1ccccc1)c1ccc(F)cc1` (stereo not drawn)?
HIF act: 0.2; 697 NFkB inh: 1.0; CFTR F508del cor: 10.0*; Jurkat NFkB inh: 17.7

What do the screens show for `CCCC#Cc1ccc2c(c1)O[C@H](CN(C)Cc1ccc3c(c1)OCO3)[C@H](C)CN([C@H](C)CO)S2(=O)=O`?
CFTR F508del cor: 1.7

What do the screens show for `CCCCC(=NCCc1c(C)[nH]c2ccccc12)C1=C(O)CC(c2ccccc2)CC1=O` (stereo not drawn)?
HIF act: 0.4; 697 NFkB inh: -14.7; CFTR F508del cor: 8.6*; Jurkat NFkB inh: 44.7

What do the screens show for `COc1ccc(Cl)cc1NC(=O)CN(C)C(=O)c1ccc(C)s1`?
HIF act: -0.3; 697 NFkB inh: -3.0; CFTR F508del cor: -4.3; Jurkat NFkB inh: -2.2

How did Cc1ccc(Nc2nc(N)nc(CCl)n2)cc1 do in these assays?
HIF act: 3.5; 697 NFkB inh: -2.3; CFTR F508del cor: -32.0; Jurkat NFkB inh: -22.5

What do the screens show for `COc1ccc2c3c([nH]c2c1)[C@H](CO)N(S(C)(=O)=O)CC31CN(C(=O)c2ccncc2)C1`?
CFTR F508del cor: -2.6

What do the screens show for `O=C(O)c1ccc2cc(-c3ccccc3)[nH]c2c1`?
HIF act: 19.9*; 697 NFkB inh: -208.4; CFTR F508del cor: -0.5; Jurkat NFkB inh: -32.0

What do the screens show for `CC(=O)NC(c1cccc([N+](=O)[O-])c1)c1ccc2cccnc2c1O` (stereo not drawn)?
HIF act: 231.2*; 697 NFkB inh: -21.1; CFTR F508del cor: -4.3; Jurkat NFkB inh: 49.2

Results for O=C1c2ccccc2C(=O)c2c(NCc3cccnc3)cccc21 ?
HIF act: 0.0; 697 NFkB inh: -4.1; Jurkat NFkB inh: -8.0

How did O=C(Cn1cnc([N+](=O)[O-])n1)N/N=C/c1cc(Cl)ccc1O do in these assays?
HIF act: 15.2*; 697 NFkB inh: 8.0; CFTR F508del cor: 1.6; Jurkat NFkB inh: -4.9

How did COc1ccc(C2c3ccc4ccccc4c3Oc3ncn(CCO)c(=N)c32)cc1 (stereo not drawn) do in these assays?
HIF act: -7.7; 697 NFkB inh: 0.6; Jurkat NFkB inh: 29.0

Results for COc1cc(OC)cc(-c2cc3cc4c(cc3cn2)OCO4)c1 ?
697 NFkB inh: -176.5; Jurkat NFkB inh: -18.5

How did CCCNC(=O)N[C@H]1CC[C@@H](CCNS(=O)(=O)c2cccc(F)c2)O[C@@H]1CO do in these assays?
CFTR F508del cor: -1.1

Results for CCCCC(=O)NC(c1ccccc1Cl)c1ccc2cccnc2c1O (stereo not drawn) ?
HIF act: 128.1*; 697 NFkB inh: -26.5; CFTR F508del cor: 2.7; Jurkat NFkB inh: 40.6

How did CCC1CCc2sc(C(=O)NCc3ccccn3)cc2C1 (stereo not drawn) do in these assays?
HIF act: 21.9*; 697 NFkB inh: -1.3; CFTR F508del cor: -0.7; Jurkat NFkB inh: -33.4

What do the screens show for `O=C(O)c1ccc(-c2ccccc2)[nH]1`?
HIF act: -0.1; 697 NFkB inh: 10.6; Jurkat NFkB inh: -12.9

What do the screens show for `O=C1NC(=O)/C(=C/c2ccc(OS(=O)(=O)c3ccc(F)cc3F)cc2)N1`?
HIF act: 41.1*; 697 NFkB inh: -3.9; CFTR F508del cor: -1.7; Jurkat NFkB inh: 5.6

How did CCCCOC(=O)c1ccc(NC(=S)NC(=O)c2c(Br)c(C)nn2C)cc1 do in these assays?
HIF act: 40.7*; 697 NFkB inh: -4.1; CFTR F508del cor: 0.3; Jurkat NFkB inh: 8.1

How did Cc1ccc(Nc2c(-c3ccccn3)nc3cc(C)ccn23)cc1 do in these assays?
HIF act: 90.8*; 697 NFkB inh: -4.8; CFTR F508del cor: -3.4; Jurkat NFkB inh: 8.8
